Laboratory results reported in PubChem BioAssay AID1159580 (chemical genetic matrix, 2015).
Where “and” joins values, the source holds several entries; their conditions need not be identical. Identical values can stand only once. Screen size: about 5,500 compounds; about 2,000 (36%) were called active. Inconclusive results (about 18%) are left out. No stated cut-off is given here; in the data, active means normalized growth mostly below about 0.91 (no sharp cut-off); inconclusive means no clear call, values can overlap the other calls; inactive means mostly above about 0.92. The list shows a part of the results.

Assay: chemical genetic growth profiling, strain panel (AID 1159580);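 further: tested at 20 µM; growth read once vehicle control cultures reached saturation at 30 °C; 1 = growth at the plate median or of vehicle wells; lower values mean less growth of the strain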
Conditions: S. cerevisiae deletion strains, growth OD

Measured: normalized growth

CNCc1ccccc1
inactive: locus YAL013W, strain DEP1, hits give low values 0.994 | locus YAL021C, strain ccr4, hits give low values 1.01 | locus YAL026C, strain drs2, hits give low values 1.02 | locus YAL030W, strain snc1, hits give low values 1.02 | locus YBL061C, strain skt5, hits give low values 1.03 | locus YBR009C, strain hhf1, hits give low values 1.02 | locus YBR021W, strain FUR4, hits give low values 1.03 | locus YBR023C, strain chs3, hits give low values 1.03 | locus YBR171W, strain sec66, hits give low values 1.03 | locus YBR229C, strain ROT2, hits give low values 0.965 | locus YBR231C, strain swc5, hits give low values 1.01 | locus YBR279W, strain paf1, hits give low values 1.02 | locus YCL011C, strain gbp2, hits give low values 1.02 | locus YCL016C, strain dcc1, hits give low values 1.02 | locus YCL029C, strain bik1, hits give low values 0.984 | locus YCL061C, strain MRC1, hits give low values 1.01 | locus YCL069W, strain vba3, hits give low values 1.02 | locus YCR088W, strain abp1, hits give low values 1.03 | locus YDL005C, strain med2, hits give low values 1.02 | locus YDL035C, strain GPR1, hits give low values 1 | locus YDL040C, strain nat1, hits give low values 1 | locus YDL074C, strain BRE1, hits give low values 1.05 | locus YDL101C, strain DUN1, hits give low values 0.982 | locus YDL134C, strain PPH21, hits give low values 0.992 | locus YDL185W, strain tfp1, hits give low values 0.987 | locus YDL192W, strain arf1, hits give low values 0.997 | locus YDR001C, strain nth1, hits give low values 1.02 | locus YDR069C, strain doa4, hits give low values 1.01 | locus YDR101C, strain arx1, hits give low values 1.05 | locus YDR137W, strain rgp1, hits give low values 1.04 | locus YDR159W, strain sac3, hits give low values 1.05 | locus YDR162C, strain NBP2, hits give low values 0.957 | locus YDR195W, strain ref2 0.999 | locus YDR297W, strain sur2, hits give low values 1.02 | locus YDR318W, strain mcm21, hits give low values 0.965 | locus YDR334W, strain swr1, hits give low values 1.03 | locus YDR335W, strain msn5, hits give low values 1.02 | locus YDR388W, hits give low values 1.01 | locus YDR392W, strain spt3, hits give low values 1.01 | locus YDR502C, strain sam2, hits give low values 1 | locus YEL003W, strain gim4, hits give low values 1.02 | locus YEL037C, strain rad23, hits give low values 1.02 | locus YEL061C, strain CIN8 (second series), hits give low values 1.03 | locus YEL061C, strain CIN8, hits give low values 0.996 | locus YER015W, strain faa2, hits give low values 1.01 | locus YER016W, strain bim1, hits give low values 1.02 | locus YER110C, hits give low values 0.99 | locus YER111C, strain swi4, hits give low values 1.02 | locus YER155C, strain BEM2 (second series), hits give low values 1.02 | locus YER155C, strain BEM2, hits give low values 0.987 | locus YER167W, strain BCK2, hits give low values 0.988 | locus YFR010W, strain ubp6, hits give low values 1.04 | locus YGL078C, strain dbp3, hits give low values 0.999 | locus YGL086W, strain mad1, hits give low values 1.06 | locus YGL167C, strain pmr1, hits give low values 1.03 | locus YGL173C, strain kem1, hits give low values 1.03 | locus YGL227W, strain vid30, hits give low values 1.03 | locus YGL240W, strain doc1, hits give low values 1.01 | locus YGL248W, strain PDE1, hits give low values 0.984 | locus YGL253W, strain hxk2, hits give low values 1.03 | locus YGR078C, strain PAC10, hits give low values 0.981 | locus YGR135W, strain pre9, hits give low values 0.972 | locus YGR229C, strain SMI1, hits give low values 0.986 | locus YGR252W, strain gcn5, hits give low values 0.908 | locus YHR013C, strain ard1, hits give low values 1.03 | locus YHR027C, strain rpn1, hits give low values 1.04 | locus YHR030C, strain SLT2, hits give low values 1.01 and 0.986 | locus YHR079C, strain IRE1 (second series), hits give low values 0.989 | locus YHR079C, strain IRE1, hits give low values 0.975 | locus YHR094C, strain hxt1, hits give low values 0.978 | locus YHR129C, strain ARP1, hits give low values 1 | locus YHR142W, strain chs7, hits give low values 1.05 | locus YHR200W, strain rpn10, hits give low values 0.999 | locus YIL066C, strain RNR3, hits give low values 0.992 | locus YIL073C, strain SPO22, hits give low values 1.01 | locus YIL125W, strain kgd1, hits give low values 1 | locus YIR030C, strain dcg1, hits give low values 0.99 | locus YJL092W, strain hpr5, hits give low values 1.02 | locus YJL095W, strain BCK1 (second series), hits give low values 1.02 | locus YJL095W, strain BCK1, hits give low values 0.95 and 0.974 | locus YJL115W, strain asf1, hits give low values 1.03 | locus YJL129C, strain trk1, hits give low values 1.05 | locus YJL134W, strain LCB3, hits give low values 0.996 | locus YJL154C, strain vps35, hits give low values 1.03 | locus YJL164C, strain tpk1, hits give low values 1.01 | locus YJL166W, strain qcr8, hits give low values 1.02 | locus YJL168C, strain set2, hits give low values 0.991 | locus YJL187C, strain SWE1 (second series), hits give low values 0.977 | locus YJL187C, strain SWE1, hits give low values 1.03 | locus YJR043C, strain POL32, hits give low values 1
